Conditions in all cases: mRNA level, 48 h; actives raise or lower the signal
Read-out in assay [1]: Glutathione S-transferase M3 (GSTM3), GSTM3 (gene 2947)
Put plainly: LTEA_HepaRG_GSTM3: Life Technologies and Expression Analysis (LTEA) Assay for Glutathione S-transferase M3 (GSTM3) using HepaRG (AID 2283501). The method in brief:
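HepaRG, plated 48 h, then serum-free induction medium; test chemical 48 h, duplicate; 100 uM top, half-log x8, 0.5% DMSO. Read-out: GSTM3 mRNA (TaqMan qRT-PCR, Fluidigm array). Bidirectional fit vs DMSO.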

Read-out in assay [2]: Heat shock 70 kDa protein 1 (HSPA1A), gene 3303
Put plainly: LTEA_HepaRG_HSPA1A: Life Technologies and Expression Analysis (LTEA) Assay for Heat shock 70 kDa protein 1 (HSPA1A) using HepaRG (AID 2283502). An outline of the steps: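 Cells were plated and cultured for 48 h, then switched to serum-free induction medium. Chemicals were added at eight half-log concentrations up to 100 uM for 48 h. RNA was then isolated and HSPA1A measured by qRT-PCR with bidirectional curve fitting against DMSO.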

Read-out in assay [3]: Hypoxia-inducible factor 1-alpha (Homo sapiens) (UniProt Q16665)
The assay is described as follows: LTEA_HepaRG_HIF1A: Life Technologies and Expression Analysis (LTEA) Assay for Hypoxia-inducible factor 1 (HIF1A) Trancription factor using HepaRG (AID 2283503). The method in brief: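 HIF1A transcript level read by qRT-PCR (ACTB, GAPDH, POLR2A normalization) after 48 h chemical exposure of HepaRG cultures. Eight half-log concentrations, top 100 uM, 0.5% DMSO vehicle, duplicates; bidirectional curve fit against DMSO baseline.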

Read-out in assay [4]: 3-Hydroxy-3-Methylglutaryl-CoA Synthase 2 (HMGCS2), HMGCS2 (gene 3158)
The assay is described as follows: LTEA_HepaRG_HMGCS2: Life Technologies and Expression Analysis (LTEA) Assay for 3-Hydroxy-3-Methylglutaryl-CoA Synthase 2 (HMGCS2) using HepaRG (AID 2283504). The method in brief:
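HepaRG, plated 48 h then switched to serum-free induction media; cmpd 8-pt, max 100 uM, 1/2-log, 0.5% DMSO, n=2, 48 h. HMGCS2 mRNA by Fluidigm TaqMan qRT-PCR, ACTB/GAPDH/POLR2A norm; bidirectional fit vs DMSO.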

Read-out in the next assay: HGF (gene 3082)
Put plainly: LTEA_HepaRG_HGF: Life Technologies and Expression Analysis (LTEA) Assay for Hepatocyte Growth Facto (HGF) using HepaRG (AID 2283505). An outline of the steps:
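Read-out is HGF transcript level by qRT-PCR, normalized to three housekeeping genes, fitted bidirectionally against 0.5% DMSO vehicle. Human HepaRG cells received test chemicals for 48 h at up to 100 uM.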

Read-out in assay [5]: Insulin Like Growth Factor 1 (IGF1), IGF1 (gene 3479)
The assay is described as follows: LTEA_HepaRG_IGF1: Life Technologies and Expression Analysis (LTEA) Assay for Insulin Like Growth Factor 1 (IGF1) using HepaRG (AID 2283506). An outline of the steps:
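Cells are thawed, plated and cultured 48 h, then exposed in duplicate to chemical (highest 100 uM, half-log steps, 0.5% DMSO) for another 48 h. Total RNA is analysed by Fluidigm qRT-PCR for IGF1 expression relative to vehicle.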

Read-out in assay [6]: Intercellular Adhesion Molecule 1 (ICAM1), ICAM1 (gene 3383)
Put plainly: LTEA_HepaRG_ICAM1: Life Technologies and Expression Analysis (LTEA) Assay for Intercellular Adhesion Molecule 1 (ICAM1) using HepaRG (AID 2283507). The method in brief: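 Readout is qRT-PCR mRNA level, normalized to three housekeeping genes and fitted bidirectionally against 0.5% DMSO vehicle. Human HepaRG cultures received compound for 48 h, top concentration 100 uM with half-log dilutions.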

Read-out in assay [7]: Insulin-like growth factor-binding protein 1 (IGFBP1), IGFBP1 (gene 3484)
The assay is described as follows: LTEA_HepaRG_IGFBP1: Life Technologies and Expression Analysis (LTEA) Assay for Insulin-like growth factor-binding protein 1 (IGFBP1) using HepaRG (AID 2283508). The method in brief: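 Thawed HepaRG cells are plated for 48 h, switched to serum-free induction medium, then dosed in duplicate for another 48 h (100 uM top, half-log steps). Lysates in RLT go to qRT-PCR, and gain or loss of signal is fitted relative to vehicle.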

Read-out in assay [8]: Interleukin 6 (IL6), IL6 (gene 3569)
The assay is described as follows: LTEA_HepaRG_IL6: Life Technologies and Expression Analysis (LTEA) Assay for Interleukin 6 (IL6) using HepaRG (AID 2283509). The method in brief:
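Changes in IL6 mRNA, up or down relative to 0.5% DMSO controls, were derived from concentration-response curves in human HepaRG cells treated for 48 h at up to 100 uM, with ACTB, GAPDH and POLR2A as normalizers.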

Read-out in assay [9]: Interleukin 6 Receptor (IL6R), IL6R (gene 3570)
Put plainly: LTEA_HepaRG_IL6R: Life Technologies and Expression Analysis (LTEA) Assay for Interleukin 6 Receptor (IL6R) using HepaRG (AID 2283510). The method in brief:
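Cells were thawed, plated and cultured 48 h, then medium was changed to serum-free induction medium. Chemicals were added in duplicate (100 uM top, half-log steps, 0.5% DMSO) for 48 h. Lysates were analyzed by qRT-PCR for IL6R expression.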

The source made the active and inactive calls. The calls were made as follows: active = hit-call score of the fitted dose curve at least 0.9, where 1 is the maximum; inactive = score below 0.9.

Hypoxia-inducible factor 1-alpha (Homo sapiens), sequence (Q16665 whole entry, looked up): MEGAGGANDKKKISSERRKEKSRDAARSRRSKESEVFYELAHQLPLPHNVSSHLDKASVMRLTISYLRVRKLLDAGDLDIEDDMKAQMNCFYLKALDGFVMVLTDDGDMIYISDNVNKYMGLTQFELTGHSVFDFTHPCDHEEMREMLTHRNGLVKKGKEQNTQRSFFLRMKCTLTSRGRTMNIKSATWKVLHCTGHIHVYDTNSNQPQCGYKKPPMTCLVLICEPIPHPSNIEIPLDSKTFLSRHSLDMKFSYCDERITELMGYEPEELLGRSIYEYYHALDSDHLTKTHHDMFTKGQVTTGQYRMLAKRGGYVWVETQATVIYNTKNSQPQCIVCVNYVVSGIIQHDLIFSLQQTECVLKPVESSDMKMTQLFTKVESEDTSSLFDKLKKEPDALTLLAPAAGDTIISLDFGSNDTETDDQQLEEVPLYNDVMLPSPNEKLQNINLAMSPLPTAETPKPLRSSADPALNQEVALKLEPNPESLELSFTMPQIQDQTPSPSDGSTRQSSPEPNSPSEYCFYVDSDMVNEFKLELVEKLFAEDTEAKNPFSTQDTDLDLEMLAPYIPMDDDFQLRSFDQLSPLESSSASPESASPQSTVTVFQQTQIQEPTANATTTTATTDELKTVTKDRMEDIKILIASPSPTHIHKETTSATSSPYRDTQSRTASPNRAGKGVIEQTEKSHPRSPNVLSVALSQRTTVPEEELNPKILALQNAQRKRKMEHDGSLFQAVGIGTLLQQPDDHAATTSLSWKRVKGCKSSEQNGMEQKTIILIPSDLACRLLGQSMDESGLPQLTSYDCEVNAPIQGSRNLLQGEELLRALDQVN

In the case of `c1ccc2cc3ccccc3cc2c1`, the compound was classed as inactive (in assay [1]; in [2]; in [3]; in assay [4]; in the assay with HGF (gene 3082); in assay [5]). In addition, the result in [6], in [7], in [8] and in assay [9] was inactive.

For `CCCCC(CC)C(=O)OCCOCCOCCOC(=O)C(CC)CCCC` (stereo not given), the call (in assay [1]; in assay [2]; in [3]; in assay [4]; with HGF (gene 3082); in [5]) was inactive. The compound was called inactive in assay [6], in assay [7], in assay [8] and in [9].

As to `CC(C)CC(C)O` (stereo not given), the result (in assay [1]; in assay [2]; in [3]; in [4]; with HGF (gene 3082); in [5]) was inactive. Further, the outcome in assay [6], in assay [7], in assay [8] and in [9] was inactive.

As for `OC(Cn1cncn1)(Cn1cncn1)c1ccc(F)cc1F`, the call (in [1]; in [2]; in assay [3]; in assay [4]; with HGF (gene 3082); in [5]) was inactive. The call in assay [6], in assay [7], in assay [8] and in assay [9] was inactive.

`NC(=O)N(O)[C@@H]1COc2cc(OCc3ccccc3)ccc21`: the call (in assay [1]; in [2]; in [3]; in assay [4]; in the assay with HGF (gene 3082); in assay [5]) was inactive. In addition, the result in assay [6], in assay [7], in assay [8] and in [9] was inactive.

As for `CC(=O)c1ccccc1`, the call (in [1]; in assay [2]; in assay [3]; in assay [4]; with HGF (gene 3082); in assay [5]) was inactive. Also, the outcome in [6], in assay [7], in assay [8] and in assay [9] was inactive.

Turning to `NC(=O)N1c2ccccc2C=Cc2ccccc21`, the outcome (in assay [1]; in assay [2]; in [3]; in [4]; with HGF (gene 3082); in assay [5]) was inactive. Moreover, the compound was called inactive in [6], in assay [7], in [8] and in assay [9].

`CCc1ccc(O)c(C(C)(C)C)c1`: the outcome (in assay [1]; in assay [2]; in [3]; in [4]; with HGF (gene 3082); in assay [5]) was inactive. For the same compound, the compound was classed as inactive in assay [6], in [7], in assay [8] and in assay [9].

With `c1ccc2ncccc2c1`, the outcome (in assay [1]; in assay [2]; in [4]; with HGF (gene 3082); in assay [5]; in assay [6]) was inactive. Moreover, the call in assay [7], in assay [8] and in assay [9] was inactive. In addition, the concentration at half-maximal activity (AC50) (as a rule, the concentration giving half of the maximal activity seen) in assay [3] was 50 µM (active).

In the case of `C[C@@H](Oc1ccc(CNC(=O)c2cccnc2Oc2ccc3c(c2)OCO3)c(F)c1)C(=O)O`, the compound was called inactive (in assay [1]; in [2]; in assay [3]; in the assay with HGF (gene 3082); in assay [5]; in [6]). Further, the compound was classed as inactive in assay [7], in [8] and in [9]. The AC50 in assay [4] was 25.8 µM (active).

Take `O=S(=O)(O)c1ccc(N=Nc2c(O)ccc3cc(S(=O)(=O)O)ccc23)cc1`: the call (in assay [1]; in [2]; in assay [3]; in assay [4]; with HGF (gene 3082); in [5]) was inactive. The result in assay [6], in assay [7], in assay [8] and in assay [9] was inactive.

On to `NC(N)=O`, for which the outcome (in assay [1]; in assay [2]; in assay [3]; in [4]; with HGF (gene 3082); in assay [5]) was inactive. Also, the compound was classed as inactive in assay [6], in assay [7], in [8] and in [9].

Regarding `CCCCCOC(C)=O`, the call (in [1]; in assay [2]; in assay [3]; in assay [4]; with HGF (gene 3082); in assay [5]) was inactive. In addition, the compound was called inactive in [6], in assay [7], in assay [8] and in assay [9].

In the case of `O=C(O)c1cccc(C(=O)O)c1`, the compound was called inactive (in assay [1]; in [2]; in assay [3]; in assay [4]; with HGF (gene 3082); in [5]). Moreover, the compound was called inactive in assay [6], in assay [7], in assay [8] and in assay [9].

In the case of `CCOC(N)=O`, the compound was classed as inactive (in assay [1]; in assay [2]; in assay [3]; in assay [4]; with HGF (gene 3082); in assay [5]). The result in assay [6], in assay [7], in assay [8] and in assay [9] was inactive.

On to `O=S1(=O)CCCO1`, for which the outcome (in assay [1]; in assay [2]; in assay [3]; in [4]; with HGF (gene 3082); in assay [5]) was inactive. Besides, the result in assay [6], in assay [7], in assay [8] and in assay [9] was inactive.

Turning to `OC(CCl)CCl`, the result (in assay [1]; in assay [2]; in assay [3]; in assay [4]; with HGF (gene 3082); in assay [5]) was inactive. Moreover, the compound was called inactive in [6], in [7], in assay [8] and in [9].

Source of the values: PubChem BioAssay (EPA / NIEHS).
